Assay results reported in PubChem BioAssay.
Values without a mark were called inactive. No rule for the calls is given here.

target: Pantothenate synthetase (Mycobacterium tuberculosis (strain ATCC 25618 / H37Rv)) (UniProt P9WIL5); experiment: Coupled enzyme confirmation of inhibitors against recombinant Mtb PanC (AID 375); settings: coupled enzyme assay; at 10 µM, active compounds read high;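 also: 0% = full reaction with vehicle and 100% = no enzyme background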
Sequence (P9WIL5 whole entry, looked up): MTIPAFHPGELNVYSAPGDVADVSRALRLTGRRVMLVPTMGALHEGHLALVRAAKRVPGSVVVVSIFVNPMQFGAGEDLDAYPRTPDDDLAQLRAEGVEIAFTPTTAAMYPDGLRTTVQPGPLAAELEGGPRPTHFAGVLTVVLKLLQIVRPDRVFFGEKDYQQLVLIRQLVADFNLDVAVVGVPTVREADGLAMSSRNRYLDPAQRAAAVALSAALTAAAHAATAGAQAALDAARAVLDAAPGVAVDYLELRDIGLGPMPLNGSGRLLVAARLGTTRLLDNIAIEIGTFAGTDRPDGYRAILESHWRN

Row | Structure (SMILES) | inhibition
1 | Cc1cc(/C=N/n2cnnc2)c(C)n1-c1ccc(Cl)cc1Cl | 1%
2 | COc1ccccc1NC(=O)N1CCN(c2cccc(C(F)(F)F)c2)CC1 | 4%
3 | COCCOC(=O)/C=C1/NC(=O)CS1 | 0%
4 | Cc1cc(C)cc(NC(=O)C2CCCN(S(=O)(=O)c3cnc[nH]3)C2)c1 (stereo not given) | 0%
5 | CC(=O)Nc1ccc(S(=O)(=O)N2CCC(c3nc4ccccc4[nH]3)CC2)cc1 | 0%
6 | C[C@]12CCC(=O)C=C1CC[C@@H]1[C@@H]2CC[C@@]2(C)[C@H]1CC[C@]2(O)C(=O)CO | 0%
7 | O=C1CCCC2=C1C(c1ccc(Br)cc1)c1c([nH]c(=S)[nH]c1=O)N2 (stereo not given) | 0%
8 | CC(=O)OCC(=O)[C@@]1(O)CC[C@H]2[C@@H]3CCC4=CC(=O)CC[C@]4(C)[C@H]3[C@@H](O)C[C@@]21C | 5%
9 | Cc1cccc(NC(=O)c2cnc3sccn3c2=O)n1 | 4%
10 | Nc1nc(CN2CCOCC2)cs1 | 1%
11 | CCN(CC)CC(=O)Nc1ccc(-c2nc3cc(NC(=O)CN(CC)CC)ccc3o2)cc1 | 7%
12 | CC(C)Oc1ccc2c(=O)c(-c3ccccc3)coc2c1 | 4%
13 | COC(=O)COc1ccc(S(=O)(=O)NCCC2=CCCCC2)cc1 | 2%
14 | CCOc1ccc(C(=O)N2CCC(C(=O)c3ccc4c(c3)OCCO4)CC2)cc1 | 7%
15 | CCOC(=O)N1CCN(c2c(NCC3CCN(Cc4cccc(C)c4)CC3)c(=O)c2=O)CC1 | 4%
16 | Cc1ccc2cc(CN(Cc3ccc(F)cc3)Cc3nnnn3C3CCCC3)c(=O)[nH]c2c1 | 6%
17 | O=C(Nc1ccc(N2CCOCC2)cc1)Nc1ccc2nc(-c3ccco3)c(-c3ccco3)nc2c1 | 4%
18 | COc1ccc2c(c1OC)C(=O)OC2C1c2c(cc3c(c2OC)OCO3)CCN1C (stereo not given) | 0%
19 | Cc1ccc(S(=O)(=O)N2CCOCC2)cc1C(=O)OCC(=O)N1CCc2ccccc2C1 | 0%
20 | NC(N)=NS(=O)(=O)c1ccc(N)cc1 | 0%

Row | Structure (SMILES) | inhibition
21 | COc1ccc(NC(=O)C2CCCCN2S(=O)(=O)c2ccc(F)cc2)cc1 (stereo not given) | 0%
22 | COc1cc2c(cc1OC)-c1nnc(C)n1C1(CCCC1)C2 | 0%
23 | COc1ccc(N2CCN(Cc3nc4c(c(=O)n(C)c(=O)n4C)n3Cc3ccccc3C)CC2)cc1 | 7%
24 | COCCNC(=O)Cn1nc(C(F)(F)F)c(Br)c1C | 0%
25 | Cc1ccc(-n2ncc3c(=O)n(CC(=O)NCc4ccco4)cnc32)cc1 | 0%
26 | COc1ccc(NC(=O)CSc2nnc(-c3ccccc3)n2N)cc1 | 0%
27 | O=C(CSc1nnc(-c2ccco2)n1CC1CCCO1)N1CCCCC1 (stereo not given) | 0%
28 | CN(C1CCS(=O)(=O)C1)S(=O)(=O)c1cccc2nsnc12 (stereo not given) | 2%
29 | O=C(Cc1c[nH]c2ccccc12)N1CCc2ccccc21 | 3%
30 | CCOC(=O)C1CCCN(CCC(C)c2ccccc2)C1 (stereo not given) | 1%
31 | CCOc1ccccc1C1N(c2ccc(F)cc2)C(=O)C2CCCN21 (stereo not given) | 2%
32 | Cc1cc(C)c(C)c(S(=O)(=O)Nc2ccc(O)cc2)c1C | 10%
33 | CC(Oc1ccc(Br)cc1)C(=O)N1CCc2ccccc21 (stereo not given) | 0%
34 | CN(CC(=O)Nc1ccncc1)S(=O)(=O)c1ccccc1 | 10%
35 | O=C1N(c2ccccc2)C2CS(=O)(=O)CC2N1c1ccc(Br)cc1 (stereo not given) | 0%
36 | COc1ccc(N2CC(C(=O)Nc3ccc(F)cc3F)CC2=O)cc1 (stereo not given) | 1%
37 | Nc1c(Sc2ccccc2)c(=O)[nH]c(=O)n1Cc1ccccc1 | 0%
38 | O=C(Cn1nnc(-c2cc(Cl)ccc2-n2cnnn2)n1)N1CCCc2ccccc21 | 0%
39 | COc1ccc2[nH]c(=O)c(CN(CCO)S(=O)(=O)c3ccc4c(c3)OCCO4)cc2c1 | 0%
40 | CCN(CC)CCNC(=O)c1cc(Cl)c(N)cc1OC | 0%
